Assay outcomes from PubChem.
Rows were chosen to be rich in hits. Some 9.2% of all compounds tested hit in one or more screens of this group.
ELG1 repair inh: ELG1-dependent DNA repair inhibition | Potency, µM (series often up to 46.1 µM), for the others: at the top dose activity change, negative = inhibition, most hits filed as inhibitors | 330,000 tested, 2.3% active | HEK293T ELG1-luciferase reporter, luminescence, 16 h; DNA damage induced by 5-fluorouridine; also: % is scaled to controls: 0 for no effect and ±100 for the full control effect; nearly all actives have a fitted effect of over 55% in size
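In this reporter screen, reduction of luminescence relative to DMSO vehicle indicated activity. Compounds and 5-fluorouridine were added together to 2,000 cells per well, incubated for 16 hr at 37 °C, then developed with ONE-Glo.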
SMN2 splice up: increases expression of the SMN2 splice variant | HEK293 SMN2-luciferase splicing reporter, luminescence, 30-36 h | Potency, µM (highest dose often 46.1 µM), for inactives: top-dose activity change, positive = activation, hits mostly activators | 210,000 tested, 2.8% active; also: % of control where 0% means no effect; nearly all actives have a fitted effect of over 55% in size
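HEK293 cells carry an SMN2 […]–luciferase reporter in which exon 7 inclusion puts luciferase in frame. Cells were plated 10-12 h before compound addition, then incubated 30-36 h at 37C. ONE-Glo luminescence was read; sodium butyrate at 4.5 mM final served as control.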
NPC1 prom act: activates the NPC1 promoter; Potency, µM (top dose mostly 9.22 µM), without a hit: at the highest dose activation, usual class: activators; 320,000 tested, 2.4% active; Huh7 NPC1 promoter luciferase reporter, 24 h; also: % of control where 0% means no effect; nearly all actives have a fitted effect of over 60% in size
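Stable NPC1-promoter luciferase Huh7 line; cpd (DMSO) 24 h, 37 °C, 5% CO2; Amplite luciferase reagent 10 min RT; luminescence readout. qHTS format.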
ELG1 genotoxic: inducers of genotoxicity in HEK293T ELG1-luciferase cells; Potency, µM (top dose mostly 46 µM), for the others: at the highest dose activity change, positive = activation, most hits filed as activators; 330,000 tested, 1.3% active; HEK293T ELG1-luciferase reporter, luminescence, 16 h; AID 504466; also: % of control where 0% means no effect; nearly all actives have a fitted effect of over 60% in size
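Reporter readout depends on ELG1 protein level, which increases with genetic stress. After 16 hr compound exposure at 37 °C, luciferase activity was quantified using ONE-Glo.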
Rab9 promoter act: Rab9 promoter activation; AID 485297; Huh7 Rab9 promoter-luciferase reporter, luminescence, 24 h; Potency, µM (doses to about 9.22 µM), without a hit: at the top dose activation, negative = inhibition, usual class: activators; 320,000 tested, 2.8% active; also: % of control where 0% means no effect; nearly all actives have a fitted effect of over 60% in size
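Using Huh7 cells stably transfected with Rab9 promoter–luciferase, compounds were incubated 24 h at 37 °C, 5% CO2; luciferase luminescence was read 10 min after reagent addition.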
FLuc counter: counter-screen for miR-21 project: firefly luciferase inhibitors or activators; AID 588342; P08659; Potency, µM (titrated, usually from 57.5 µM), inactives show at the top dose activity change, negative = inhibition, hits mostly inhibitors; 360,000 tested, 6.9% active; purified FLuc, Km substrates, luminescence inhibition;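 also: plate controls were vehicle for no effect and reference inhibitor for full effect; nearly all actives have a fitted effect of over 55% in size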
Target sequence (P08659 whole entry, looked up): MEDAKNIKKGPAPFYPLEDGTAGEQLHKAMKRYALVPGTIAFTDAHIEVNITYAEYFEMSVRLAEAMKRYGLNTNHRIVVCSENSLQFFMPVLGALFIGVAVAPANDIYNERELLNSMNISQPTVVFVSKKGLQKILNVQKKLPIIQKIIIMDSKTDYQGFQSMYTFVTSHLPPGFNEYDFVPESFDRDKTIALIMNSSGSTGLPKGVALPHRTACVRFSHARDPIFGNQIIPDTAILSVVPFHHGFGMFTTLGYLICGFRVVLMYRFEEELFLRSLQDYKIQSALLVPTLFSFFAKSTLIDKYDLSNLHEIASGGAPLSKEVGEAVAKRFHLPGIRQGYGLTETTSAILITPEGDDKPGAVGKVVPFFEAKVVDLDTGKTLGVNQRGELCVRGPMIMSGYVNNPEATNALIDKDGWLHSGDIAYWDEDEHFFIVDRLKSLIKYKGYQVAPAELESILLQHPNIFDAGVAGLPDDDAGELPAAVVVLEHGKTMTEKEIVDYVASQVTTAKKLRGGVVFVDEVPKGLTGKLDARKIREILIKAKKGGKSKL
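Biochemical qHTS of compounds, final roughly 60 µM downward over six points, against 10 nM purified firefly luciferase using Km concentrations of substrates (10 uM D-luciferin, 10 uM ATP) in Tris acetate pH 7.5 buffer; luminescence output.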
Starred values were filed as active, the others as inactive; ? = inconclusive; / = not tested or not shown; [ ] = remark or other dose. Calls follow the shape of the dose curve; as a rule, active = well fitted curve in the direction sought with a large enough effect; inconclusive = small, poorly fitted or top-dose-only effect, or another doubt; inactive = no such curve, though single readings can be large; an effect the other way counts as inactive or inconclusive. Potency is read from the fitted curve at half-maximal effect.

SMILES	ELG1 repair inh	SMN2 splice up	NPC1 prom act	ELG1 genotoxic	Rab9 promoter act	FLuc counter
N#Cc1ccc(-c2nc3ccccc3c(=O)n2O)cc1	?	/	1%	-14%	3%	0%
CCC1=C2CC[C@H]3C(=O)N(C)C(=O)[C@H]3[C@H]2[C@@]2(C)C(=NCC(=O)OC)OC(=O)N2C1=O	/	2%	/	/	/	/
O=C(Nc1cccc(O)c1)c1ccc(C(F)(F)F)cc1	?	/	?	18%	?	12µM*
COc1ccc(/C=C/c2ccc3cccc(O)c3n2)c(OC)c1OC	?	/	3.2µM*	23µM*	2.5µM*	4.8µM*
CC(/C=N/NC(=O)Cc1cc(=O)[nH][nH]1)=C\c1ccccc1	6%	-13%	-3%	2%	-11%	15µM*
CC(C)(C)OC(=O)NCCCC[C@H](NC(=O)c1nc[nH]c1C(=O)N1CCc2ccccc2C1)C(=O)OC(C)(C)C	8.2µM*	/	-4%	-9%	-5%	2%
Cc1cc(NC(=O)Nc2cccc(Cl)c2)n(-c2ccccn2)n1	16µM*	/	0%	-1%	0%	?
CC(C)(C)OC(=O)NCCC(=O)N/N=C/c1ccc2ncccc2c1	11%	/	-2%	0%	18%	?
CCCOc1cccc(C(=O)Nc2ccc(-c3nc4ccccc4o3)cc2)c1	/	28%	/	/	/	3%
COc1cccc2cc(C(=O)NCc3ccco3)c(=O)oc12	?	-22%	-1%	14%	13%	?
Cc1cc(C)cc(-n2c(C)nc3cc(C(=O)NCc4ccc(F)cc4)ccc32)c1	/	/	/	/	/	-3%
Cc1ccc(CCNC(=O)CCCc2nnc3n(C)c(=O)c4sccc4n23)cc1	/	-4%	/	/	/	-6%
Cc1ccc2cc(CN(Cc3ccco3)S(=O)(=O)c3c(C)ccc4nsnc34)c(=O)[nH]c2c1	?	35µM*	1%	-14%	-2%	-13%
O=C(O)c1cc(-c2ccc(C(F)(F)F)cc2)nc2n[nH]c(-c3ccccc3)c12	/	/	/	/	/	3µM*
N/C(=N\OC(=O)c1ccco1)c1cccc(Br)c1	?	?	18%	8.2µM*	18%	6.7µM*
CCC(=O)NC(=S)Nc1cccc(NC(=O)c2ccc(Cl)cc2Cl)c1	-16%	-7%	-14%	0%	-8%	12µM*
CN(Cc1ccsc1)C(=O)CCc1nnc(CCCc2ccccc2)o1	?	/	19%	?	3.2µM*	13µM*
Cc1cccc(NC(=O)Cn2c(/C=C/c3ccccc3)nc3ccccc32)c1	?	/	12%	23µM*	23%	3µM*
O=C(COC(=O)c1cccnc1)c1ccc(Cl)c(Cl)c1	9%	-2%	-3%	1%	0%	17µM*
O=C(NCc1ccco1)c1nc2ccccc2s1	?	?	3%	?	19%	?
CCc1cccc(NC(=O)c2cc(OC)c(OC)c(OC)c2)c1	-15%	14%	-3%	7%	-7%	?
Cc1nn(-c2ccc([N+](=O)[O-])cc2)c2c1C(c1cccc(Br)c1)N1C(=N2)C(=O)Nc2ccccc21 (stereo unspecified)	?	-1%	-15%	-8%	-17%	-1%
O=C(CSc1nccn1Cc1ccco1)Nc1cccc(F)c1	11%	/	17%	9%	26%	-4%
CCCC[C@@H]1C[C@H]1C(NC(=O)c1ccccc1)c1ccc(C(F)(F)F)cc1 (stereo partly specified)	/	-23%	/	/	/	/
COc1cccc(NC(=O)c2ccccc2F)c1	?	/	4µM*	4.6µM*	3.5µM*	6µM*
SMILES	ELG1 repair inh	SMN2 splice up	NPC1 prom act	ELG1 genotoxic	Rab9 promoter act	FLuc counter
CCOC(=O)c1c(C)[nH]c(C(=O)OCc2ccccc2F)c1C	?	/	1.6µM*	1.6µM*	1.6µM*	2.7µM*
COc1ccc(CCN(C)CCC(=O)Nc2cc(C)ccc2C)cc1OC	?	-7%	1%	-1%	-2%	13µM*
C=CCn1c(NCCc2ccccc2)nc2c1c(=O)n(C)c(=O)n2C	?	-65%	-11%	-9%	-23%	-1%
Cc1ccc(C(=O)COC(=O)COc2ccccc2O)cc1C	?	/	/	1%	/	/
Cc1nnc(SC(C)C(=O)NCC2CCCO2)s1 (stereo unspecified)	9%	/	2%	0%	1%	-3%
O=C(Nc1ccc(SC(F)F)cc1)c1cc(-c2ccc3c(c2)OCCO3)on1	/	/	/	/	/	5.4µM*
COc1cccc(CSc2nc3n(n2)C(c2cccc(F)c2)C(C(=O)Nc2ccccc2C)=C(C)N3)c1 (stereo unspecified)	/	/	/	/	/	0%
Cn1nc(C(=O)OCC(=O)c2ccc(Br)cc2)c2ccccc2c1=O	4%	/	1%	-1%	1%	0%
COc1cccc(/C=N/Nc2ccc([N+](=O)[O-])cc2)c1O	?	/	?	?	24%	2.4µM*
Cc1nc2cc(NC(=O)NCc3ccc4c(c3)OCO4)ccc2o1	-2%	-2%	-3%	1%	-2%	-2%
CCN(CC)S(=O)(=O)c1cccc(-c2nnc(SCCCC(=O)c3ccc(F)cc3)o2)c1	16µM*	-42%	-2%	-18%	-5%	-2%
CCOC(=O)CN1C(=O)/C(=C2\SC(=S)N(NC(=O)c3cccnc3)C2=O)c2ccccc21	13%	/	-3%	-6%	4%	-9%
O=C(O)CCc1ccc(-c2cccs2)n1NC(=O)c1ccco1	13%	?	0%	1%	-3%	-2%
O=C(N/N=C/C(Br)=C/c1ccccc1)c1cccnc1	32%	/	1%	?	12%	13µM*
O[C@@H]1COC(Nc2ccc(N=Nc3ccccc3)cc2)C[C@@H]1O (stereo partly specified)	?	/	?	?	3.2µM*	0.34µM*
Nc1ncnc2c1nc(SCCO)n2Cc1ccccc1	?	-26%	-4%	-10%	1%	-4%
CC(C)n1cc(NC(=O)c2cc(-c3ccccc3)on2)cn1	?	6%	-16%	18µM*	-9%	15µM*
COc1ccc(NC(=O)C2=C(C)Nc3ncnn3C2c2cccn2C)cc1 (stereo unspecified)	/	/	/	/	/	1%
CC(C)C[C@H](N)C(=O)O	/	12%[9.22 µM]	/	/	/	/
